Experimental data reported in publication PMC7862700, “An all-to-all approach to the identification of sequence-specific readers for epigenetic DNA modifications on cytosine”.

What was measured:
Assay in all cases: DAPPL (digital affinity profiling via proximity ligation, sequencing); 10 mM Tris-HCl pH 7.5, 50 mM NaCl, 1 mM DTT, 4% glycerol, room temperature, 30 min; GST-TFs on glutathione beads, 16-mer random dsDNA library, 0.1% formaldehyde crosslink after washing; high values mean tight binding
Settings in all cases: protein: recombinant; tags: N-terminal GST; dsDNA, one strand shown
FLI1 = molecular target: T1, FLI1 (Homo sapiens, UniProt Q01543 1-452)
T1 sequence: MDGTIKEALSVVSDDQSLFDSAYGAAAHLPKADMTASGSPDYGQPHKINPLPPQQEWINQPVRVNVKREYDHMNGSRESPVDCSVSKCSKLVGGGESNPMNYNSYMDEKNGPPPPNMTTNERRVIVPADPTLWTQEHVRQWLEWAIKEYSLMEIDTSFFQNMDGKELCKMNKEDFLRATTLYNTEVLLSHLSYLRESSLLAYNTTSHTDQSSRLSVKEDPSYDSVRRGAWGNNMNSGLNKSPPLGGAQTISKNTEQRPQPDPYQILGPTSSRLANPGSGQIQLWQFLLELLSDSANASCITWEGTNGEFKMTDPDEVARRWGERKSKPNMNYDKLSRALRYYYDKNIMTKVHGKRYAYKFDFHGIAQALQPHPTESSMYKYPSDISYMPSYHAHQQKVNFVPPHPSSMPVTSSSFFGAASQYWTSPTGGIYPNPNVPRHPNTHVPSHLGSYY
Outline: (§1)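 Beads coated with glutathione captured GST-fused human transcription factors that had been expressed in yeast, and the factors were then given DNA barcodes and pooled with a tag-only sample. The pools were incubated with 200 nmole of a random double-stranded 16-mer DNA library in Tris/NaCl/DTT/glycerol buffer for 30 min at room temperature, washed, crosslinked with 0.1% formaldehyde and proximity-ligated with BsaI/T4 ligase at 37 °C for 1 h. PCR amplification and Illumina NextSeq500 sequencing came last. Binding signal is each hexamer's read frequency for a factor divided by its frequency for the tag-only sample.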

ELK1 = molecular target: T2, ELK1 (Homo sapiens, UniProt P19419 1-428)
T2 sequence: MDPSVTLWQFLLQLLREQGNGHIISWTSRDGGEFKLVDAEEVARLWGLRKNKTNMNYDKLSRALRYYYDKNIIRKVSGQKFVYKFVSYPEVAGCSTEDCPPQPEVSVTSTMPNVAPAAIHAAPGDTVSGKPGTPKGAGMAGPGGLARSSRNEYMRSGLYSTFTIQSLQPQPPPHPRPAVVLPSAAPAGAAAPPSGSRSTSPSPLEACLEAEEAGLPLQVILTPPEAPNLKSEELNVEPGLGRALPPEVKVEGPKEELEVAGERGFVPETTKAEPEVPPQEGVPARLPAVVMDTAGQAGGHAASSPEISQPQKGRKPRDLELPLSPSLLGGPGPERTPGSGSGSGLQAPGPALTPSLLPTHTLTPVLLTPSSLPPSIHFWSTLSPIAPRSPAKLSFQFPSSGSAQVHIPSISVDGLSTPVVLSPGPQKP
Outline: as §1

GABPA = molecular target: T3, GABPA (Homo sapiens, UniProt Q06546 1-454)
T3 sequence: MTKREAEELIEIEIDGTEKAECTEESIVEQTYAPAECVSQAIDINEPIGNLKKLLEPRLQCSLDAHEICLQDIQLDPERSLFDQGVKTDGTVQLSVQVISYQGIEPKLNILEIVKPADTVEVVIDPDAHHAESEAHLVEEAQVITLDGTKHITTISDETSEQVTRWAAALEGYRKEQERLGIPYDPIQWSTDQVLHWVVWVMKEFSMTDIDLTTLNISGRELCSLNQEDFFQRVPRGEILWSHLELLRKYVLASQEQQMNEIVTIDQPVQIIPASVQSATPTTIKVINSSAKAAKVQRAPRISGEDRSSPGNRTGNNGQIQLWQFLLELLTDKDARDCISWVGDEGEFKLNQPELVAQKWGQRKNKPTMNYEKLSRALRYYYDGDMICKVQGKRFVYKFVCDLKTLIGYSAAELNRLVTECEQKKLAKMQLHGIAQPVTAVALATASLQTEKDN
Outline: as §1

ERG = molecular target: T4, ERG (Homo sapiens, UniProt P11308 1-479)
T4 sequence: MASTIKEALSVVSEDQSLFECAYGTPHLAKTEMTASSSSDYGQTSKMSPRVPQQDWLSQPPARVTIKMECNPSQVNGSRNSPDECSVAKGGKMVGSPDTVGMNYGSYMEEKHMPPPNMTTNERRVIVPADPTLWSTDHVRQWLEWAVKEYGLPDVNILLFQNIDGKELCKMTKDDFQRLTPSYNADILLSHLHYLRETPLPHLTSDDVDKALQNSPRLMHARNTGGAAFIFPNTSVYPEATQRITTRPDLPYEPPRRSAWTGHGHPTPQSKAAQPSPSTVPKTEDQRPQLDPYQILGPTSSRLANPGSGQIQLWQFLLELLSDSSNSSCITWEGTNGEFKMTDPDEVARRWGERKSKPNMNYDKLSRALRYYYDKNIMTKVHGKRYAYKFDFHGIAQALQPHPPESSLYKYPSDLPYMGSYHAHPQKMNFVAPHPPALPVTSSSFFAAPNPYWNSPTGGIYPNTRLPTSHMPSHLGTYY
Outline: as §1

ELF1 = ELF1 (Homo sapiens, UniProt P32519 1-619)
Sequence of ELF1 (P32519 whole entry): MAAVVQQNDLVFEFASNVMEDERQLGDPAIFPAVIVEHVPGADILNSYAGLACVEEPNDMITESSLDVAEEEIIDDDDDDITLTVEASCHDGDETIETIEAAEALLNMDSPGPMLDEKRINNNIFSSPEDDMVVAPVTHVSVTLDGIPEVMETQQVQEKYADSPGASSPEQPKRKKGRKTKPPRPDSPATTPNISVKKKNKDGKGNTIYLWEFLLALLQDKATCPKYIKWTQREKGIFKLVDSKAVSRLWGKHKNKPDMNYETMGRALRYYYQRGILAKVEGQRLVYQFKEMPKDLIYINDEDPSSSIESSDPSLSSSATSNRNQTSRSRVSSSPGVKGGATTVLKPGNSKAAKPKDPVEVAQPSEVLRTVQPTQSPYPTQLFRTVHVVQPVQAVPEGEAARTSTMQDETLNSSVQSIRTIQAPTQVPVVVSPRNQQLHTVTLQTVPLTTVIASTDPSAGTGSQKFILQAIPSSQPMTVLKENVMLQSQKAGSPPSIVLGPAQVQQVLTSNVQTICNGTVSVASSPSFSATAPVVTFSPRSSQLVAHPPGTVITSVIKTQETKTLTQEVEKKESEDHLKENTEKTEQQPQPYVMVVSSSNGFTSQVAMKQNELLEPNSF
Outline: as §1

EHF = molecular target: T5, EHF (Homo sapiens, UniProt Q9NZC4 1-300)
T5 sequence: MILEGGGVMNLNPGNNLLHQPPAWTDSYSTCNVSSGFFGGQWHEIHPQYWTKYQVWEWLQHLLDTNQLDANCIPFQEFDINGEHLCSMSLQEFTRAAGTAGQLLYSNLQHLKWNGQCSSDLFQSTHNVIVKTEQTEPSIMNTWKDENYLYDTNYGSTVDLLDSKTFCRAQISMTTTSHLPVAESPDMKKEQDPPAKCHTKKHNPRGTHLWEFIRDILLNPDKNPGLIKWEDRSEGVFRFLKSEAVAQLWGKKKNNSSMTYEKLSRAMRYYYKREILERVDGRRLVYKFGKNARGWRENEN
Outline: as §1

SPI1 = SPI1 (Homo sapiens, UniProt P17947 1-270)
Outline: as §1

SPIB = SPIB (Homo sapiens, UniProt Q01892 1-262)
Sequence of SPIB (Q01892 whole entry): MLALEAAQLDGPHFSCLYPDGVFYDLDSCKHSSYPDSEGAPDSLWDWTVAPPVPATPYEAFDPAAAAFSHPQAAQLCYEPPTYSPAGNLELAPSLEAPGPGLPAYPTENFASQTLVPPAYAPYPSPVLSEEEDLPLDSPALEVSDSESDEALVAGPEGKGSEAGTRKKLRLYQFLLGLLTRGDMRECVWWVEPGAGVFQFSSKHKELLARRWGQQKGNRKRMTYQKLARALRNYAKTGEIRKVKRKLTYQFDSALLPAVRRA
Outline: as §1

ELK3 = molecular target: T6, ELK3 (Homo sapiens, UniProt P41970 1-407)
T6 sequence: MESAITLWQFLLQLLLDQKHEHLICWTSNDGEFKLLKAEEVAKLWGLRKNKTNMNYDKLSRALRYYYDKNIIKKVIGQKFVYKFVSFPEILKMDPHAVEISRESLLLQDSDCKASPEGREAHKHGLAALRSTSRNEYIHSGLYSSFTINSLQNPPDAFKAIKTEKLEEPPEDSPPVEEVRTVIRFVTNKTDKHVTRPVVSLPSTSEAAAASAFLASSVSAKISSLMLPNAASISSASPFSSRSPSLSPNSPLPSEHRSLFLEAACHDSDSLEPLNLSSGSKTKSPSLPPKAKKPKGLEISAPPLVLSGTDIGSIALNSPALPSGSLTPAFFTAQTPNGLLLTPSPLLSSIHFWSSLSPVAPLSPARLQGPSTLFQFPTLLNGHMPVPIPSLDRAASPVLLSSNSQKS
Outline: as §1

Question: ATAGTA was tested. Which binding signal (FLI1) did it give?
Answer: Its binding signal is 1.12 fold enrichment (6-mer frequency, TF over GST control).

Question: And the binding signal (ELK1)?
Answer: The binding signal was 1.18 fold enrichment (6-mer frequency, TF over GST control).

Question: What about the binding signal (GABPA) of the same sequence?
Answer: Its binding signal is 1.19 fold enrichment (6-mer frequency, TF over GST control).

Question: What about the binding signal (ERG) of the same sequence?
Answer: Its binding signal is 1.15 fold enrichment (6-mer frequency, TF over GST control).

Question: What about the binding signal (ELF1) of the same sequence?
Answer: The binding signal was 1.19 fold enrichment (6-mer frequency, TF over GST control).

Question: What about the binding signal (EHF) of the same sequence?
Answer: Its binding signal is 1.22 fold enrichment (6-mer frequency, TF over GST control).

Question: What about the binding signal (SPI1) of the same sequence?
Answer: Its binding signal is 1.06 fold enrichment (6-mer frequency, TF over GST control).

Question: And the binding signal (SPIB)?
Answer: The binding signal was 1.13 fold enrichment (6-mer frequency, TF over GST control).

Question: And the binding signal (ELK3)?
Answer: The binding signal was 1.12 fold enrichment (6-mer frequency, TF over GST control).
